The remaining activity is the signal under treatment as a percentage of the control signal. One may read the viability as a read-out of living cells in per cent, often relative to untreated cells.

Test [1] has as its system Aerobactin synthetase IucA (Klebsiella pneumoniae). The test is described as follows: inhibition of K. pneumoniae IucA enzyme – biochemical, Tocris library, absorbance (AID 1345561; call rule not given here;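 further: 100% = enzyme without compound and 0% = no enzyme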). As to conditions: purified IucA enzyme assay, absorbance (OD) read-out; stronger effect = lower value;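 tested at 8 µM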.
Test [2] in a line: viability loss with induced miR-34 in A549 – imaging, A549 dox-inducible miR-34, nuclei and caspase counts, primary screen (AID 1347080;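 active means compounds whose cell count with miR-34 switched on is under 0.7 times the count with it off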). As to conditions: A549 miR-34 inducible, Hoechst nuclei count, 48 h.
The nature of test [3]: MELAS cybrid and Rieske KO viability enhancers – cell-based, MELAS cybrids, Rieske KO mouse fibroblasts, CellTiter-Glo, primary screen (AID 1508586;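 active means mean z-score across replicates of 1.96 or higher in either the MELAS or the Rieske mutant cell line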;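 further: z relative to plate mean and SD of compound and empty wells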). To be noted: low glucose. A general note: Cellular ATP, detected with luciferase, serves as a proxy for viable cell number.
Test [4] is described as follows: drug combination growth inhibition, ovarian cancer – cell-based, oncology-focused library, rucaparib conditional, profiling panel (AID 1508598). As to conditions: patient-derived ovarian cancer cells, CellTiter-Glo viability, 144 h, stronger effect = lower value.
A short description of test [5]: galactose survival enhancers in mitochondrial complex I cybrids – cell-based, galactose medium, ATP luminescence, primary screen (AID 1645843;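 active means z-score of at least 1.8 in each of two replicates, scored against plate mean and spread of sample wells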;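 further: positive z means more ATP and so rescue of galactose-driven cybrid death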). To be noted: complex I mutant cybrid cells, 72 h, stronger effect = higher value.
Test [6] is described as follows: compounds altering viability of human ES cells (AID 493140; call rule not given here;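 further: cells exposed to compounds for four days before counting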). To be noted: human embryonic stem cell survival screen; stronger effect = higher value.
Test [7] in a line: P. berghei load reduction in hepatocytes – cell-based, HepG2, luciferase luminescence, HepG2 viability, primary screen (AID 624349; in the data active means parasite load remaining mostly below about 12%, no sharp cut-off; inactive means mostly above about 10%;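 further: 100% = mean of DMSO negative control wells on the same plate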). To be noted: P. berghei liver stage in HepG2, luciferase luminescence, concentration not given here; parasite load remaining: stronger effect = lower value; viability: measured here: HepG2 viability without parasites.
Setting [8] is: stronger effect = lower value, cell number ratio, induced over uninduced.
The mark [9] stands for this setting: measured here: relative caspase fold change +Dox/-Dox.
The mark [10] stands for this setting: measured here: total cells with miR-34 induction, stronger effect = lower value.
The mark [11] stands for this setting: measured here: total cells without miR-34 induction.
Setting [12] is: MELAS cybrid survival, CellTiter-Glo 48 h, stronger effect = higher value.
The mark [13] stands for this setting: Rieske KO mouse fibroblast survival, CellTiter-Glo 72 h.

Values joined by “and” are separate entries in the source; they are usually repeats but may differ in a detail not shown here. Equal entries are not always repeated. Active and inactive are the calls of the source.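 How the source made its calls, unless noted: active means normalized viability below 100% at a tested concentration; inactive means the rest.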

Take `Cc1ccc(-c2csc(NC(=O)c3ccccc3)n2)c(C)c1`: the remaining activity in test [1] was 101% (inactive). Moreover, the fold change in test [2] (setting [8]) is 0.855 (inactive) and 0.98 (inactive); in test [2] (setting [9]), 0.603 and 0.953. Besides, the cell count in test [2] (setting [10]) is 6970 and 3650; in test [2] (setting [11]) it was 8160 and 3730. For the same molecule, the z-score in test [3] (setting [12]) is -0.247 (inactive); in test [3] (setting [13]) it was 0.265; in test [5], -0.675 (inactive). Moreover, the viability is 125% (inactive) in test [4] (at 0.000305 µM, OCI-C5x cells, with rucaparib 10 µM, 100% = cells with rucaparib alone); 121% (inactive) in test [4] (at 0.000305 µM, OCI-C5x cells, without rucaparib); 102% (inactive) in test [4] (at 0.000305 µM, OCI-P5x cells, with rucaparib 20 µM, 100% = cells with rucaparib alone); 106% (inactive) in test [4] (at 0.000305 µM, OCI-P5x cells, without rucaparib); 119% (inactive) in test [4] (at 0.00122 µM, OCI-C5x cells, with rucaparib 10 µM, 100% = cells with rucaparib alone); 117% (inactive) in test [4] (at 0.00122 µM, OCI-C5x cells, without rucaparib). The viability in test [4] (at 0.00122 µM, OCI-P5x cells, with rucaparib 20 µM, 100% = cells with rucaparib alone) was 99.9% (active); in test [4] (at 0.00122 µM, OCI-P5x cells, without rucaparib) it was 101% (inactive); in test [4] (at 0.00488 µM, OCI-C5x cells, with rucaparib 10 µM, 100% = cells with rucaparib alone), 132% (inactive); in test [4] (at 0.00488 µM, OCI-C5x cells, without rucaparib) it was 125% (inactive); in test [4] (at 0.00488 µM, OCI-P5x cells, with rucaparib 20 µM, 100% = cells with rucaparib alone), 98.6% (active); in test [4] (at 0.00488 µM, OCI-P5x cells, without rucaparib), 105% (inactive). Moreover, the viability in test [4] (at 0.0195 µM, OCI-C5x cells, with rucaparib 10 µM, 100% = cells with rucaparib alone) is 115% (inactive); in test [4] (at 0.0195 µM, OCI-C5x cells, without rucaparib), 113% (inactive); in test [4] (at 0.0195 µM, OCI-P5x cells, with rucaparib 20 µM, 100% = cells with rucaparib alone), 102% (inactive); in test [4] (at 0.0195 µM, OCI-P5x cells, without rucaparib), 98.4% (active); in test [4] (at 0.0781 µM, OCI-C5x cells, with rucaparib 10 µM, 100% = cells with rucaparib alone) it was 125% (inactive); in test [4] (at 0.0781 µM, OCI-C5x cells, without rucaparib), 117% (inactive). In addition, the viability in test [4] (at 0.0781 µM, OCI-P5x cells, with rucaparib 20 µM, 100% = cells with rucaparib alone) was 103% (inactive); in test [4] (at 0.0781 µM, OCI-P5x cells, without rucaparib), 103% (inactive); in test [4] (at 0.313 µM, OCI-C5x cells, with rucaparib 10 µM, 100% = cells with rucaparib alone), 123% (inactive); in test [4] (at 0.313 µM, OCI-C5x cells, without rucaparib), 116% (inactive); in test [4] (at 0.313 µM, OCI-P5x cells, with rucaparib 20 µM, 100% = cells with rucaparib alone) it was 100% (inactive); in test [4] (at 0.313 µM, OCI-P5x cells, without rucaparib) it was 99.4% (active). The viability in test [4] (at 1.25 µM, OCI-C5x cells, with rucaparib 10 µM, 100% = cells with rucaparib alone) is 131% (inactive); in test [4] (at 1.25 µM, OCI-C5x cells, without rucaparib), 112% (inactive); in test [4] (at 1.25 µM, OCI-P5x cells, with rucaparib 20 µM, 100% = cells with rucaparib alone), 98.2% (active); in test [4] (at 1.25 µM, OCI-P5x cells, without rucaparib) it was 103% (inactive); in test [4] (at 5 µM, OCI-C5x cells, with rucaparib 10 µM, 100% = cells with rucaparib alone), 155% (inactive); in test [4] (at 5 µM, OCI-C5x cells, without rucaparib) it was 115% (inactive). Also, the viability was 91.8% (active) in test [4] (at 5 µM, OCI-P5x cells, with rucaparib 20 µM, 100% = cells with rucaparib alone) and 100% (inactive) in test [4] (at 5 µM, OCI-P5x cells, without rucaparib).

On to `CC(=O)c1ccc2c(c1)[C@@H]1C=CC[C@@H]1[C@H](c1cc3c(cc1Br)OCO3)N2`, for which the remaining activity in test [1] was 128% (inactive). Besides, the fold change in test [2] (setting [8]) is 1.21 (inactive) and 1.03 (inactive); in test [2] (setting [9]), 0.332 and 1.3. Besides, the cell count was 2540 and 1820 in test [2] (setting [10]); 2100 and 1760 in test [2] (setting [11]). In addition, the z-score in test [5] was -0.965 (inactive).

Regarding `CC(C)[C@H](NS(=O)(=O)c1ccc(-c2ccc(Br)cc2)cc1)C(=O)O`, in test [1], the remaining activity is 100% (inactive). The values for the fold change in test [2] (setting [8]) and in test [2] (setting [9]) were 0.908 (inactive) and 1.47, respectively. Besides, the results for the cell count in test [2] (setting [10]) and in test [2] (setting [11]) were 8980 and 9890, respectively. Moreover, the z-score in test [5] is 0.745 (inactive).

Take `COc1cc(NC(=O)c2ccccn2)ccc1Cl`: the remaining activity in test [1] is 122% (inactive). The fold change in test [2] (setting [8]) is 1.03 (inactive) and 0.942 (inactive); in test [2] (setting [9]), 0.59 and 1.55. The cell count in test [2] (setting [10]) is 7300 and 8170; in test [2] (setting [11]), 7110 and 8670. Further, the z-score is 0.202 (inactive) in test [3] (setting [12]), 0.293 in test [3] (setting [13]) and 1.19 (inactive) in test [5].

As to `CNC(CC(=O)O)C(=O)O` (centres undefined), the remaining activity in test [1] is 97.3% (inactive). Moreover, the fold change in test [2] (setting [8]) is 0.825 (inactive) and 1.05 (inactive); in test [2] (setting [9]), 1.55 and 0.67. The cell count in test [2] (setting [10]) was 8200 and 8440; in test [2] (setting [11]), 9940 and 8040. Further, the z-score in test [3] (setting [12]) is -0.165 (inactive); in test [3] (setting [13]), -0.287; in test [5], 0.29 (inactive).

As to `CCN(CC)CCOC(=O)C1(c2ccc([N+](=O)[O-])cc2)CCCC1`, in test [6], the survival is 10.9 (inactive). The parasite load remaining in test [7] was 105% (inactive). The viability in test [7] turned out to be 84.2%. The remaining activity in test [1] is 78.5% (inactive). Moreover, the fold change is 0.929 (inactive) and 1.02 (inactive) in test [2] (setting [8]); 1.89 and 0.688 in test [2] (setting [9]). Further, the cell count in test [2] (setting [10]) was 8310 and 8650; in test [2] (setting [11]) it was 8940 and 8460. Further, the z-score in test [3] (setting [12]) was 0.368 (inactive); in test [3] (setting [13]), -0.484; in test [5], -1.09 (inactive).

Values taken from PubChem BioAssay.
